A short description of experiment [1]: A CellTox Green Cytotoxicity Assay to monitor cytotoxicity in HEK293 cells - 40 hour (AID 1224871). Further: nearly all actives have a fitted effect of over 45% in size. Further: potency means the concentration at half of the fitted maximal effect. An outline of the steps:
(§1)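 Fluorescence from a DNA-binding dye excluded by viable cells was measured repeatedly in the same HEK293 wells (600 cells/well) during continuous compound exposure at 37 C. Each assay gives one read point: 0, 8, 16, 24, 32 or 40 h.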

The nature of experiment [2]: qHTS RealTime-Glo MT Cell Viability Assay in HEK293 cells - 16 hour (AID 1224872). Further: top concentration of the series differs between compounds; nearly all actives have a fitted effect of over 50% in size. An outline of the steps: (§2)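 Nonlytic real-time viability readout: viable cells convert prosubstrate to NanoLuc substrate, giving luminescence proportional to live cell number. HEK293, 600 cells/well, compound added after 5 h, continuous culture at 37 C.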
Experiment [3] can be described thus: qHTS RealTime-Glo MT Cell Viability Assay in HepG2 cells - 8 hour (AID 1224873). Further: nearly all actives have a fitted effect of over 55% in size. An outline of the steps:
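Real-time viability: cells seeded at 600 per well together with NanoLuc and cell-permeant prosubstrate, compounds added after 5 h incubation. Luminescence tracked at 0, 8, 16, 24, 32 and 40 h of exposure.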

Experiment [4] in a line: qHTS RealTime-Glo MT Cell Viability Assay in HEK293 cells - 40 hour (AID 1224874). Further: nearly all actives have a fitted effect of over 50% in size. The conditions noted are these: RealTime-Glo luminescence; max response: hits give low values. An outline of the steps: (§3)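 Luminescence, which tracks viable cell number through reduction of the prosubstrate to a NanoLuc substrate, was read over continuous 37 C culture. Cells (600/well) were premixed with reagent and rested 5 h before 23 nL of compound in DMSO was pinned.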

The nature of experiment [5]: A CellTox Green Cytotoxicity Assay to monitor cytotoxicity in HEK293 cells - 24 hour (AID 1224875). Further: nearly all actives have a fitted effect of over 45% in size. Further: potency means the concentration at half of the fitted maximal effect. An outline of the steps: as §1
Experiment [6] in a line: A CellTox Green Cytotoxicity Assay to monitor cytotoxicity in HepG2 cells - 16 hour (AID 1224876). Further: nearly all actives have a fitted effect of over 45% in size. Further: potency means the concentration at half of the fitted maximal effect. An outline of the steps:
(§4)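 Real-time cytotoxicity: fluorescence of a cell-impermeant cyanine dye binding DNA of dead HepG2 cells, measured repeatedly (0–40 h) during compound exposure at 37 C. Cells seeded 600/well with reagent, dosed after 5 h.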

Experiment [7] is described as follows: qHTS RealTime-Glo MT Cell Viability Assay in HepG2 cells - 32 hour (AID 1224877). Further: nearly all actives have a fitted effect of over 55% in size. An outline of the steps: (§5)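 Luminescence read-out: viable HepG2 cells reduce a prosubstrate to a NanoLuc substrate, giving a signal proportional to live cell number. Reads taken at 0, 8, 16, 24, 32 and 40 h of compound exposure at 37 C.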
(qHTS replaces the single test concentration by a dilution series.)

The nature of experiment [8]: A CellTox Green Cytotoxicity Assay to monitor cytotoxicity in HepG2 cells - 24 hour (AID 1224878). Further: nearly all actives have a fitted effect of over 45% in size. Further: potency means the concentration at half of the fitted maximal effect. An outline of the steps: as §4
Experiment [9] can be described thus: A CellTox Green Cytotoxicity Assay to monitor cytotoxicity in HepG2 cells - 40 hour (AID 1224879). Further: nearly all actives have a fitted effect of over 40% in size. Further: potency means the concentration at half of the fitted maximal effect. An outline of the steps: as §4
Experiment [10] in a line: qHTS RealTime-Glo MT Cell Viability Assay in HEK293 cells - 0 hour (AID 1224880). An outline of the steps: as §3
The nature of experiment [11]: A CellTox Green Cytotoxicity Assay to monitor cytotoxicity in HEK293 cells - 32 hour (AID 1224881). Further: nearly all actives have a fitted effect of over 40% in size. Further: potency means the concentration at half of the fitted maximal effect. An outline of the steps: as §1
The nature of experiment [12]: A CellTox Green Cytotoxicity Assay to monitor cytotoxicity in HepG2 cells - 0 hour (AID 1224882). Further: nearly all actives have a fitted effect of over 35% in size. An outline of the steps:
as §4

Experiment [13] is described as follows: A CellTox Green Cytotoxicity Assay to monitor cytotoxicity in HepG2 cells - 32 hour (AID 1224883). Further: nearly all actives have a fitted effect of over 50% in size. Further: potency means the concentration at half of the fitted maximal effect. An outline of the steps:
as §4

The nature of experiment [14]: A CellTox Green Cytotoxicity Assay to monitor cytotoxicity in HEK293 cells - 8 hour (AID 1224884). Further: nearly all actives have a fitted effect of over 35% in size. An outline of the steps: as §1
The nature of experiment [15]: qHTS RealTime-Glo MT Cell Viability Assay in HepG2 cells - 16 hour (AID 1224885). Further: nearly all actives have a fitted effect of over 50% in size. An outline of the steps: as §5
A short description of experiment [16]: qHTS RealTime-Glo MT Cell Viability Assay in HEK293 cells - 24 hour (AID 1224886). An outline of the steps: as §2
The nature of experiment [17]: qHTS RealTime-Glo MT Cell Viability Assay in HEK293 cells - 8 hour (AID 1224887). An outline of the steps: as §3
The nature of experiment [18]: A CellTox Green Cytotoxicity Assay to monitor cytotoxicity in HEK293 cells - 16 hour (AID 1224888). Further: nearly all actives have a fitted effect of over 35% in size. An outline of the steps:
as §1

The nature of experiment [19]: A CellTox Green Cytotoxicity Assay to monitor cytotoxicity in HepG2 cells - 8 hour (AID 1224890). Further: nearly all actives have a fitted effect of over 45% in size. Further: potency means the concentration at half of the fitted maximal effect. An outline of the steps:
as §4

A short description of experiment [20]: qHTS RealTime-Glo MT Cell Viability Assay in HepG2 cells - 0 hour (AID 1224889). Further: nearly all actives have a fitted effect of over 50% in size. An outline of the steps:
as §5

This is an account of results in PubChem BioAssay (Tox21).

Unmarked numbers belong to inactive results. Records with an inconclusive call do not appear. Calls of active or inactive are those of the source. The call rests on the fitted dose curve; in most records, active means well fitted curve in the direction sought with a large enough effect in the repeat runs; inconclusive means weak or mixed curves; inactive means no such curve, though single readings can be large; an effect the other way counts as inactive or inconclusive.
On the % scale 0 is the no-effect control and ±100 the full control effect.

On to `CCN(CC)CC1CCCCN1CC(=O)N1c2ccccc2C(=O)Nc2cccnc21` (configuration not stated), for which the Potency entry in experiment [1], in [2], in experiment [5], in experiment [6], in experiment [7] and in [8] was “inactive” each time. The Potency entry in [9], in [11], in [12], in [13], in [14] and in [16] was “inactive” in each case. Besides, the Potency result in [17], in experiment [18] and in experiment [19] was “inactive” in each case. Also, the result in experiment [3], in experiment [10] and in experiment [15] was inactive. Further, the max response in [4] is 0.471%.

As for `CC(C)(C)c1ccc(OC(=O)c2ccccc2O)cc1`, the Potency entry in experiment [1], in experiment [2], in experiment [5], in experiment [6], in experiment [7] and in experiment [8] was “inactive” throughout. For the same compound, the Potency entry in experiment [9], in [11], in [12], in experiment [14], in experiment [16] and in experiment [17] was “inactive” in each case. Besides, the Potency result in experiment [18], in experiment [20] and in experiment [19] was “inactive” each time. The result in experiment [3], in [10] and in experiment [15] was inactive. For the same compound, the max response in experiment [4] is -15.3%.

Turning to `O=C(CCCl)NCc1ccccc1`, the Potency result in [1], in experiment [2], in [5], in experiment [6], in experiment [7] and in experiment [8] was “inactive” throughout. The Potency result in experiment [9], in experiment [11], in experiment [12], in [13], in [14] and in experiment [16] was “inactive” in each case. The Potency entry in experiment [17], in [18], in experiment [20] and in experiment [19] was “inactive” each time. For the same compound, the call in experiment [3], in experiment [10] and in experiment [15] was inactive. The max response in experiment [4] is -3.01%.

For `CCCCCCCOC(=O)CCC`, the Potency entry in experiment [1], in [2], in experiment [5], in experiment [6], in experiment [7] and in experiment [8] was “inactive” throughout. Moreover, the Potency result in experiment [9], in experiment [11], in experiment [12], in [13], in [16] and in [17] was “inactive” in each case. For the same compound, the Potency result in experiment [20] and in experiment [19] was “inactive” throughout. Besides, the result in experiment [3], in experiment [10] and in [15] was inactive. Also, the max response in experiment [4] was 4.56%.

In the case of `CCCOCCC`, the Potency entry in [1], in experiment [2], in experiment [5], in experiment [6], in experiment [7] and in experiment [8] was “inactive” each time. Moreover, the Potency entry in experiment [9], in [11], in [12], in experiment [13], in experiment [14] and in [16] was “inactive” throughout. For the same compound, the Potency entry in experiment [17], in experiment [18], in experiment [20] and in experiment [19] was “inactive” each time. For the same compound, the result in experiment [3], in experiment [10] and in experiment [15] was inactive. The max response in [4] is 23.9%.

As to `CN1CCN(N)CC1`, the Potency result in [1], in experiment [2], in experiment [5], in [6], in experiment [7] and in experiment [8] was “inactive” throughout. In addition, the Potency entry in experiment [9], in experiment [11], in [12], in experiment [13], in [14] and in experiment [16] was “inactive” in each case. Further, the Potency result in experiment [17], in experiment [18], in [20] and in [19] was “inactive” throughout. The compound was classed as inactive in experiment [3], in [10] and in experiment [15]. The max response in [4] is 5.85%.

In the case of `CN(C)Cc1ccccc1`, the Potency result in experiment [1], in [2], in [5], in [6], in experiment [7] and in experiment [8] was “inactive” each time. Besides, the Potency result in experiment [9], in [11], in experiment [12], in experiment [13], in experiment [14] and in experiment [16] was “inactive” throughout. Moreover, the Potency result in experiment [17], in experiment [18] and in experiment [19] was “inactive” in each case. In addition, the result in [3], in experiment [10] and in experiment [15] was inactive. In addition, in experiment [4], the max response is 7.47%.

On to `C=O`, for which the Potency result in experiment [1], in [2], in experiment [5], in experiment [6], in experiment [7] and in experiment [8] was “inactive” each time. Besides, the Potency entry in experiment [9], in experiment [11], in experiment [12], in experiment [13], in [14] and in [16] was “inactive” throughout. The Potency result in experiment [17], in [20] and in experiment [19] was “inactive” each time. Also, the compound was called inactive in experiment [3], in [10] and in experiment [15]. Moreover, the max response in experiment [4] is -2.52%.

As for `O=C(CC(=O)C(F)(F)F)c1ccccc1`, the Potency result in experiment [1], in experiment [2], in experiment [5], in experiment [6], in [7] and in [8] was “inactive” in each case. Moreover, the Potency entry in [9], in experiment [11], in [12], in experiment [13], in experiment [14] and in [16] was “inactive” each time. Besides, the Potency result in experiment [17], in experiment [18], in [20] and in experiment [19] was “inactive” each time. The result in [3], in [10] and in experiment [15] was inactive. The max response in experiment [4] was -4.62%.

As for `C=CC(C)(O)CC/C=C(\C)CCC=C(C)C` (configuration not stated), the Potency was 49 µM (active) in experiment [1]; 54.9 µM (active) in experiment [5]; 17.4 µM (active) in experiment [6]; 21.9 µM (active) in experiment [8]; 21.9 µM (active) in experiment [9]; 49 µM (active) in experiment [11]. The Potency in experiment [13] was 21.9 µM (active); in experiment [19], 19.5 µM (active). For the same compound, the Potency entry in [2], in experiment [7], in experiment [12], in experiment [16], in [17] and in experiment [20] was “inactive” each time. The outcome in experiment [3], in experiment [10] and in [15] was inactive. The max response in experiment [4] was -1.81%.

`CC(C)CC(=O)OCc1ccccc1`: the Potency entry in experiment [1], in experiment [2], in experiment [5], in [6], in [7] and in experiment [8] was “inactive” each time. The Potency result in experiment [9], in [11], in experiment [12], in experiment [13], in experiment [14] and in experiment [16] was “inactive” throughout. Further, the Potency entry in experiment [17], in experiment [18], in experiment [20] and in [19] was “inactive” in each case. The compound was called inactive in experiment [3], in experiment [10] and in experiment [15]. The max response in [4] is 3.51%.

Consider `COC(C)CCO` (configuration not stated), for which the Potency result in experiment [1], in experiment [2], in experiment [5], in [6], in [7] and in experiment [8] was “inactive” each time. Moreover, the Potency entry in [9], in experiment [11], in experiment [12], in [13], in [14] and in experiment [16] was “inactive” in each case. The Potency result in experiment [17], in experiment [18], in experiment [20] and in experiment [19] was “inactive” in each case. The call in experiment [3], in experiment [10] and in experiment [15] was inactive. The max response in experiment [4] is 6.13%.

As to `O=C(O)[C@@H]1CSCN1`, the Potency result in [1], in experiment [2], in experiment [5], in [6], in experiment [7] and in [8] was “inactive” throughout. Moreover, the Potency result in experiment [9], in experiment [11], in [12], in experiment [13], in [14] and in [16] was “inactive” each time. Moreover, the Potency entry in experiment [17], in [18], in [20] and in experiment [19] was “inactive” each time. For the same compound, the compound was called inactive in [3], in [10] and in [15]. Further, the max response in [4] is 2.01%.
